# Assay results from the supplement of paper PMC8728848.
# Shown is part of a subset that was picked to be rich in the strongest signals.
# B1: RS2L (Ralstonia solanacearum), B5RXL5_RALSO (protein)
# chain: MAQQGVFTLPANTSFGVTAFANAANTQTIQVLVDNVVKATFTGSGTSDKLLGSQVLNSGSGAIKIQVSVNGKPSDLVSNQTILANKLNFAMVGSEDGTDNDYNDGIAVLNWPLG
# Legend:
# Assay in all cases: glycan array binding signal (z-score within array); higher = stronger binding
# Conditions in all cases: glycan notation: IUPAC condensed, linker removed
# [1] = target: Fuc(a1-2)Gal(b1-3)GlcNAc(b1-2)Man(a1-3)[Fuc(a1-2)Gal(b1-3)GlcNAc(b1-2)Man(a1-6)]Man(b1-4)GlcNAc(b1-4)[Fuc(a1-6)]GlcNAc
# Method in brief: (§1)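 Columns mapping to the same glycan were averaged after glycan names were converted to IUPAC-condensed notation. The data come from 3228 arrays in the Consortium for Functional Glycomics database, limited to those with an available protein sequence. Binding is reported as a within-array Z-score averaged across arrays of one protein sequence and across linkers.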
# [2] = target: Fuc(a1-2)Gal(b1-3)GlcNAc(b1-3)[Gal(b1-4)GlcNAc(b1-6)]Gal(b1-4)Glc
# Method in brief: as §1
# [3] = target: Fuc(a1-2)Gal(b1-4)GlcNAc(b1-3)GalNAc
# Method in brief: as §1
# [4] = target: Fuc(a1-2)Gal(b1-4)[Fuc(a1-3)]GlcNAc(b1-2)[Fuc(a1-2)Gal(b1-4)[Fuc(a1-3)]GlcNAc(b1-4)]Man(a1-3)[Fuc(a1-2)Gal(b1-4)[Fuc(a1-3)]GlcNAc(b1-2)Man(a1-6)]Man(b1-4)GlcNAc(b1-4)GlcNAc
# Method in brief: as §1
# [5] = target: Fuc(a1-2)[GalNAc(a1-3)]Gal(b1-4)Glc
# Method in brief: as §1
# [6] = target: Fuc(a1-2)[GalNAc(a1-3)]Gal(b1-4)[Fuc(a1-3)]GlcNAc(b1-3)GalNAc
# Method in brief: as §1
# [7] = target: Fuc(a1-3)[Gal(b1-4)]GlcNAc(b1-3)GalNAc
# Method in brief: as §1
# [8] = target: Gal(b1-3)GlcNAc(b1-3)Gal(b1-4)GlcNAc(b1-6)[Gal(b1-3)GlcNAc(b1-3)]Gal(b1-4)Glc
# Method in brief: as §1
# [9] = target: Gal(b1-4)GlcNAc(b1-6)Gal(b1-4)GlcNAc
# Method in brief: as §1
# [10] = target: GalNAc(b1-3)Gal
# Method in brief: as §1
# [11] = target: GalNAc(b1-4)Gal(b1-4)Glc
# Method in brief: as §1
# [12] = target: GalNAc(b1-6)GalNAc
# Method in brief: as §1
# [13] = target: GlcNAc(a1-4)Gal(b1-4)GlcNAc(b1-3)Gal(b1-4)[Fuc(a1-3)]GlcNAc(b1-3)Gal(b1-4)[Fuc(a1-3)]GlcNAc
# Method in brief: as §1
# [14] = target: GlcNAc(b1-3)Gal(b1-3)GalNAc
# Method in brief: as §1
# [15] = target: GlcNAc(b1-3)GalNAc
# Method in brief: as §1
# [16] = target: Kdn(a2-3)Gal(b1-4)Glc
# Method in brief: as §1
# [17] = target: Kdn(a2-6)Gal(b1-4)GlcNAc
# Method in brief: as §1
# [18] = target: Man(a1-2)Man(a1-2)Man(a1-6)[Man(a1-3)]Man
# Method in brief: as §1
# [19] = target: Man(a1-2)Man(a1-3)[Man(a1-2)Man(a1-6)]Man(a1-6)[Man(a1-2)Man(a1-2)Man(a1-3)]Man
# Method in brief: as §1
# [20] = target: Man(a1-2)Man(a1-3)[Man(a1-2)Man(a1-6)]Man(a1-6)[Man(a1-2)Man(a1-2)Man(a1-3)]Man(b1-4)GlcNAc(b1-4)GlcNAc
# Method in brief: as §1
# [21] = target: Man(a1-2)Man(a1-6)[Man(a1-3)]Man(a1-6)[Man(a1-2)Man(a1-2)Man(a1-3)]Man
# Method in brief: as §1
# [22] = target: Man(a1-2)Man(a1-6)[Man(a1-3)]Man(a1-6)[Man(a1-2)Man(a1-2)Man(a1-3)]Man(b1-4)GlcNAc(b1-4)GlcNAc
# Method in brief: as §1
# [23] = target: Man(a1-3)[Man(a1-6)]Man
# Method in brief: as §1
# [24] = target: Man(a1-3)[Man(a1-6)]Man(a1-6)[Man(a1-2)Man(a1-3)]Man(b1-4)GlcNAc(b1-4)GlcNAc
# Method in brief: as §1
# [25] = target: Man(a1-3)[Man(a1-6)]Man(a1-6)[Man(a1-3)]Man
# Method in brief: as §1
# [26] = target: Man(a1-3)[Man(a1-6)]Man(a1-6)[Man(a1-3)]Man(b1-4)GlcNAc(b1-4)GlcNAc
# Method in brief: as §1
# [27] = target: Neu5Ac(a2-3)Gal(b1-3)GalNAc(b1-3)Gal(a1-4)Gal(b1-4)Glc
# Method in brief: as §1
# [28] = target: Neu5Ac(a2-3)Gal(b1-3)GlcNAc
# Method in brief: as §1
# [29] = target: Neu5Ac(a2-3)Gal(b1-4)GlcNAc(b1-2)Man(a1-3)[GlcNAc(b1-2)Man(b1-4)GlcNAc(b1-2)Man(a1-6)]Man(b1-4)GlcNAc(b1-4)GlcNAc
# Method in brief: as §1
# [30] = target: Neu5Ac(a2-3)Gal(b1-4)GlcNAc(b1-6)[Neu5Ac(a2-3)Gal(b1-3)]GalNAc
# Method in brief: as §1
# [31] = target: Neu5Ac(a2-6)Gal(b1-4)GlcNAc(b1-2)Man(a1-3)Man(b1-4)GlcNAc(b1-4)GlcNAc
# Method in brief: as §1
# [32] = target: Neu5Ac(a2-6)GalNAc
# Method in brief: as §1
# [33] = target: Neu5Ac(a2-6)GalNAc(b1-4)GlcNAc
# Method in brief: as §1
# [34] = target: Neu5Ac(a2-8)Neu5Ac(a2-8)Neu5Ac
# Method in brief: as §1
# [35] = target: Neu5Ac(a2-8)Neu5Ac(a2-8)Neu5Ac(a2-8)Neu5Ac(a2-3)[GalNAc(b1-4)]Gal(b1-4)Glc
# Method in brief: as §1
# [36] = target: Neu5Ac(b2-6)Gal(b1-4)GlcNAc
# Method in brief: as §1
# [37] = target: Neu5Gc(a2-3)Gal(b1-4)GlcNAc
# Method in brief: as §1
binder,measurement,setting,value
B1,glycan array binding signal (z-score),[1],0.443
same,glycan array binding signal (z-score),[2],-0.211
same,glycan array binding signal (z-score),[3],-0.205
same,glycan array binding signal (z-score),[4],-0.175
same,glycan array binding signal (z-score),[5],-0.244
same,glycan array binding signal (z-score),[6],-0.233
same,glycan array binding signal (z-score),[7],-0.24
same,glycan array binding signal (z-score),[8],-0.246
same,glycan array binding signal (z-score),[9],-0.255
same,glycan array binding signal (z-score),[10],-0.243
same,glycan array binding signal (z-score),[11],-0.247
same,glycan array binding signal (z-score),[12],-0.243
same,glycan array binding signal (z-score),[13],-0.12
same,glycan array binding signal (z-score),[14],-0.245
same,glycan array binding signal (z-score),[15],-0.249
same,glycan array binding signal (z-score),[16],-0.242
same,glycan array binding signal (z-score),[17],-0.251
same,glycan array binding signal (z-score),[18],6.32
same,glycan array binding signal (z-score),[19],6.92
same,glycan array binding signal (z-score),[20],3.42
same,glycan array binding signal (z-score),[21],5.7
same,glycan array binding signal (z-score),[22],5.97
same,glycan array binding signal (z-score),[23],7.32
same,glycan array binding signal (z-score),[24],6.99
same,glycan array binding signal (z-score),[25],5.11
same,glycan array binding signal (z-score),[26],5.42
same,glycan array binding signal (z-score),[27],-0.25
same,glycan array binding signal (z-score),[28],-0.247
same,glycan array binding signal (z-score),[29],-0.245
same,glycan array binding signal (z-score),[30],-0.254
same,glycan array binding signal (z-score),[31],-0.245
same,glycan array binding signal (z-score),[32],-0.244
same,glycan array binding signal (z-score),[33],-0.242
same,glycan array binding signal (z-score),[34],-0.243
same,glycan array binding signal (z-score),[35],-0.22
same,glycan array binding signal (z-score),[36],-0.252
same,glycan array binding signal (z-score),[37],-0.242
